Screening results (PubChem BioAssay)
HCMV antiviral: blocks human cytomegalovirus replication; HFF cells, HCMV-luciferase reporter, 72 h; active compounds read low; activity change, negative = inhibition, % at 57.5 µM; 410,000 tested, 4.5% active; in the data active means activity change below about -60%; inconclusive means no clear call, values can overlap the other calls; inactive means above about -39%
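Cell-based, HFFs, 1000 cells/well, 16 h 37C; cpds in DMSO + HCMV-luc, MOI 1 PFU/cell; 72 h 37C; OneGlo luminescence after 5 min RT; norm. to buffer vs Salinomycin 10uM.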
Vaccinia Venus: vaccinia inhibition (Venus reporter). Vaccinia virus Venus reporter expression, fluorescence. Potency, µM (series often up to 36.5 µM), for the others: top-dose activity change, negative = inhibition, actives largely listed as inhibitors. AID 720580. 330,000 tested, 0.46% active; calls by dose curve; tested in A549 cells; further: potency means the concentration at half of the fitted maximal effect; nearly all actives have a fitted effect of over 30% in size
VACV mCherry inh: inhibitors of vaccinia virus infection (mCherry reporter signal) | 310,000 tested, 0.63% active | AID 720579 | Potency, µM (highest dose often 36.5 µM), without a hit: at the highest dose activity change, negative = inhibition, usual class: inhibitors | Vaccinia virus mCherry reporter infection, fluorescence; calls by dose curve; tested in A549 cells; further: potency means the concentration at half of the fitted maximal effect; nearly all actives have a fitted effect of over 35% in size
HCV inh: HCV inhibition. AID 651820. Potency, µM (top dose mostly 41.8 µM), for the others: at the highest dose activity change, negative = inhibition, most hits filed as inhibitors. Huh7.5.1 HCVcc-Cre infection, luciferase reporter, 44 h. 340,000 tested, 3.4% active; further: potency means the concentration at half of the fitted maximal effect
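Cells (1,000/well) were plated 4 h before compound, then infected with HCVcc-Cre virus (~0.5 moi). After 44 h further culture, infection was read as luciferase luminescence following a 15 min substrate incubation at room temperature.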
FMDV inh: foot and mouth disease virus antiviral activity; 410,000 tested, 1.2% active; FMDV antiviral cell-based qHTS; Potency, µM (doses to about 57.9 µM), inactives show at the highest dose activity change, negative = inhibition, most hits filed as inhibitors; AID 1159524; calls by dose curve; tested in HEK293T cells; further: read-out not given here; potency means the concentration at half of the fitted maximal effect; nearly all actives have a fitted effect of over 45% in size
Giardia FBPA inh: Giardia lamblia aldolase inhibition. purified Giardia FBPA. 290,000 tested, 0.71% active. Potency, µM (series often up to 59.6 µM), for inactives: at the highest dose activity, negative = inhibition, most hits filed as inhibitors; further: potency means the concentration at half of the fitted maximal effect; nearly all actives have a fitted effect of over 55% in size
Target sequence (A8B2U2 whole entry, looked up): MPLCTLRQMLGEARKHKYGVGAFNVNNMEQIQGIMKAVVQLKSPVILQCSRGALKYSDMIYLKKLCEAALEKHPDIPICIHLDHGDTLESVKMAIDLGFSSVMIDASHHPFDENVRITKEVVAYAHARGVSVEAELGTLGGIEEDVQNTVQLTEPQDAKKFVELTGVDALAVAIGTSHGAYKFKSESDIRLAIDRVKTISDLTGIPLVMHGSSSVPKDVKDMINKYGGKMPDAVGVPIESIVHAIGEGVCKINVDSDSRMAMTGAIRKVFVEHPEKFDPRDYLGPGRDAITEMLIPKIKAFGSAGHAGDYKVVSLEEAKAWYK
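Giardia FBPA (40 nM reagent) was preincubated 10 min at RT with compound (up to 57.5 uM final), then substrate plus GAPDH/TPI/NAD/arsenate coupling system with diaphorase/resazurin was added; resorufin fluorescence (525/598 nm) was read after 20 min.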
Starred values were filed as active, the others as inactive; i = inactive; ? = inconclusive; / = not tested or not shown; ! = not active in a repeat; [ ] = remark or other dose. Rows were chosen to be rich in hits. Some 7.5% of all compounds tested hit in one or more screens of this group. Unless noted, the call rests on the fitted dose curve; in most records, active means well fitted curve in the direction sought with a large enough effect; inconclusive means small, poorly fitted or top-dose-only effect, or another doubt; inactive means no such curve, though single readings can be large; an effect the other way counts as inactive or inconclusive. On the % scale 0 is the no-effect control and ±100 the full control effect.

SMILES	HCMV antiviral	Vaccinia Venus	VACV mCherry inh	HCV inh	FMDV inh	Giardia FBPA inh
C=CCNC(=O)C(C(=O)OCC)C1CCCCC1 (centres undefined)	3	0%	-7%	8%	-2%	5%
COc1ccc(CN2CCc3nc(N4CCN(c5ccc(F)cc5)CC4)ncc3C2)c(OC)c1OC	-36	?	?	/	20µM*	/
COc1ccc(NC2C(c3ccc(OC)cc3)=Nc3ccccc3-n3nnnc32)cc1 (centres undefined)	-3	/	/	/	/	/
Nc1nn(S(=O)(=O)c2cccc3nsnc23)cc1-c1ccc(Br)cc1	-9	?	/	10µM*	-21%	-1%
O=C(CSCc1cccc(CSCC(=O)Nc2ccc3ccccc3c2)n1)Nc1ccc2ccccc2c1	-82*	11µM*	11µM*	10µM*	-27%	4%
O=C(COc1cccc2c1CCN(Cc1ccc(Br)cc1)C2=O)N1CCOCC1	-24	-10%	-9%	11µM*	?	1%
Cc1ccccc1CNC(=O)C(=O)NCCC1CCCCN1S(=O)(=O)c1cccs1 (centres undefined)	-29	?	-22%	?	-10%	/
COc1ccccc1CNC(=O)C(=O)NCCC1CCCCN1S(=O)(=O)c1cccs1 (centres undefined)	-12	?	?	11µM*	?	/
COc1cccc(C2C(C(=O)Nc3ccccc3)=C(C)Nc3nc(-c4ccccc4)nn32)c1OC (centres undefined)	69	-5%	-15%	/	-8%	/
CN(C)CCCNC(=O)c1ccc(-c2cc(O)c3ncccc3c2)cc1	-39	/	/	/	6%	/
COc1ccc(/C=C2\SC(=S)N(CCC(=O)NC3C=CS(=O)(=O)C3)C2=O)cc1 (centres undefined)	-80*	/	/	?	-3%	11%
COc1cccc(/C=C/c2ccc3cccc(O)c3n2)c1OC	2	?	?	10µM*	2%	-2%
Cc1cc(Nc2cccc(C(F)(F)F)c2)nc2ccc(NC(=O)c3cncc(Br)c3)cc12	?	-16%[7.34 µM]	-18%[7.34 µM]	/	32µM*	/
CCc1cc2c(-c3ccccc3)cc(=O)oc2cc1OCC(=O)NCC1CCC(C(=O)O)CC1 (centres undefined)	13	-9%	-2%	21%	-20%	3%
COc1ccc(Cn2c(-c3ccc(OC)cc3)n[nH]c2=S)cc1	16	-4%	-1%	3%	-19%	24%
CNCCNC[C@H](Cc1cccc2ccccc12)NCCc1ccccc1	-100*	-12%	?	?	-20%	/
O=C(c1ccc(Cl)c(S(=O)(=O)N2CCCCC2)c1)N1CCN(Cc2ccccc2)CC1	-61*	-24%	-23%	?	0%	/
CCCCOc1ccc(CCN)cc1Cl	-60*	-6%	-17%	?	31%	0%
O=C(Nc1cccc(S(=O)(=O)N2CCCC2)c1)c1cccnc1	14	1%	12%	-4%	-17%	/
C[C@H](c1ccccc1)N1C[C@H](COCc2ccccc2)Oc2cc(N3CCC[C@H]3CO)ccc2S1(=O)=O	-64*	-1%	16%	/	34%	/
Cn1c(=O)c2[nH]c(Cc3cccc(O)c3)nc2n(C)c1=O	47	-8%	i	-4%	-9%	/
c1ccc2c(CCc3c[nH]c4ccccc34)ccnc2c1	/	66%	?	/	/	/
CCN1CCN(c2cc(C)c3cc(NC(=O)c4cccc(OC)c4)ccc3n2)CC1	?	/	/	?	28%	2%
Cc1nc(C)c(-c2ccc(SCc3ccc(Cl)cc3)nn2)s1	-27	/	/	?	-8%	-3%
COc1ccc(-c2cc(C3CCN(c4cc(Cl)nc(N)n4)CC3)[nH]n2)cc1	-60*	/	/	?	22µM*	1%
SMILES	HCMV antiviral	Vaccinia Venus	VACV mCherry inh	HCV inh	FMDV inh	Giardia FBPA inh
CCCOc1ccc(C(=O)NNC(=S)NC(=O)c2ccccc2[N+](=O)[O-])cc1	68	-18%	0%	-7%	3%	?
COC(=O)C1=C(c2ccc(S(C)(=O)=O)cc2)C[C@@H]2CC[C@H]1N2C(=O)NCc1ccc(F)cc1	-63*	-9%	i	?	-16%	/
CCn1c(C)c(P(c2ccccc2)c2ccccc2)[n+]2ccccc12	-61*	-17%	-19%	-15%	?	4%
Cn1cc(CN2CCCC(C(=O)c3ccc(-c4ccccc4)c(F)c3)C2)cn1 (centres undefined)	-13	-9%	?	?	-25%	1%
CNC(=S)N/N=C/c1cc(C)n(-c2ccc(Cl)c(Cl)c2)c1C	-68*	-24%	-3%	?	0%	4%
COc1ccc(CN2CCC3(CC2)c2ccccc2[C@@H](NC(=O)c2ccccc2)[C@@H]3O)cc1O	/	-10%	i	/	4%	/
CN(CCc1ccccc1)Cc1c[nH]c2ccccc12	-99*	/	/	0%	-25%	-29%
O=C(COc1ccccc1-c1ccccc1)NCCN1C(=O)S/C(=C\c2cccnc2)C1=O	-4	-14%	-15%	0%	32µM*	4%
COC(=O)[C@@H](Cc1ccccc1)N(Cc1ccccc1)S(=O)(=O)N(Cc1ccccc1)[C@H](Cc1ccccc1)C(=O)OC	-96*	-7%	-10%	-14%[8.37 µM]	?	/
Cc1ccc(C(=O)N2c3ccccc3N(Cc3ccccc3)C(=O)C2(C)C)cc1	-93*	-12%	-4%	11µM*	/	0%
O=C1CC(C(=O)N2CCCC(c3nc(-c4ccncc4)ncc3-c3ccccc3)C2)C2(CCCCC2)O1 (centres undefined)	/	0%	-14%	/	-4%	/
Cc1onc(-c2c(F)cccc2Cl)c1C(=O)N[C@H]1C(=O)N2[C@H]1SC(C)(C)[C@H]2C(=O)O	/	/	/	/	/	-4%[21.7 µM]
O=C(NCCNc1ccnc2cc(Cl)ccc12)c1ccccc1F	-62*	/	/	13µM*	?	-4%
COc1ccc(NC(=O)c2ccc(Cl)nc2)cc1S(=O)(=O)N1CCCCC1	-3	-22%	-12%	11µM*	?	-2%
Nc1c(N(Cc2ccccc2)C(=O)COc2ccc([N+](=O)[O-])cc2)c(=O)[nH]c(=O)n1Cc1ccccc1	-97*	/	/	?	-17%	/
Cc1ccc(C)c(-c2csc(Nc3ncccn3)n2)c1	-34	/	/	3%	9%	11%
CCOC(=O)/C=C/[C@H](CCCCOCc1ccccc1)NC(=O)C(F)(F)F	9	/	/	/	/	/
CN(C)c1ccc(-c2cc(O)c3ncccc3c2)cc1	-97*	/	/	/	31%	/
O=C(/C=C/c1ccccc1)Nc1nc2n(n1)C(c1ccc(F)cc1)C=C(c1ccccc1)N2 (centres undefined)	-12	-7%	-8%	/	-10%	/
CCOc1ccc(NS(=O)(=O)c2c(C)nc3sccn3c2=O)cc1	-100*	-17%	-12%	0%	-13%	-8%
COC(C[C@@H](O)C[C@H](O)[C@@H](C)OCc1ccccc1)OC	1	-1%	i	28%	-9%	4%
Cc1ccccc1C(=O)Nc1ccc2nc(Nc3cccc(C(F)(F)F)c3)cc(C)c2c1	-13	?	?	/	?	/
O=C(NCc1ccc(CNC(=O)c2ccco2)cc1)c1ccco1	-9	/	/	10%	-9%	/
